RmlC RmlD mix: mixture blocks RmlC and RmlD coupled enzyme activity; RmlC/RmlD coupled enzyme inhibition, 384-well mixture HTS; inhibition, % at 5.5 µM; 110,000 compounds, 0.39% hits; in the data active = inhibition above about 30%, passing the limit was not always enough
HIV RNase H inh: inhibitors of HIV-1 reverse transcriptase RNase H; RT-RNase H RNA/DNA duplex cleavage, fluorescence; inhibition, % at 10 µM; 65,000 compounds, 1.9% hits; AID 565; in the data active = inhibition above about 50%
RmlCD artifact: shows fluorescent artifact in RmlC/RmlD assay, dose-response counter-screen | shares compounds with RmlC RmlD mix | RmlC/RmlD assay fluorescence artifact counter-screen | calls only | 360 compounds, 96% hits; call rule not given here;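 note: compound alone with no enzyme and no substrates present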
Active calls of the source: *; · = no result shown; + = active, no number. Shown is part of a subset that was picked to be rich in hits.

SMILES	RmlC RmlD mix	HIV RNase H inh	RmlCD artifact
CN(C(=O)C1CCOC1)c1nnc(-c2ccncc2)s1 (configuration not stated)	48.1*	-3.9	+
O=C(O)CN1C(=O)c2cccc(Oc3ccc(Cl)cc3)c2C1=O	-10.2	-4.9	·
COCCCn1c(SCC(=O)Nc2cccc(C(=O)OC)c2)nnc1-c1ccncc1	-3.6	-21.6	·
CC1=CC(c2ccc(Cl)cc2)n2nc(NS(=O)(=O)c3ccc(C)cc3)nc2N1 (configuration not stated)	22.3	·	·
O=C(O)C1C2C=CC(C2)C1C(=O)NC1CCS(=O)(=O)C1 (configuration not stated)	-6.5	-2.6	·
Cc1cccc(C(=O)N(C)c2nnc(-c3ccncc3)s2)c1	9.7	-0.9	·
C=CCc1cccc2cc(C(=O)N3CCN(C(=O)c4ccco4)CC3)c(=O)oc12	9.0	-4.6	·
COc1cc(NC(=O)C2CCCCC2)c(OC)cc1NC(=O)CCC(=O)NCc1ccco1	8.5	4.6	·
Cc1cc(N2CCCC2=O)cc(C)c1CN1C(=O)c2ccccc2C1=O	15.7	-13.5	·
COc1ccc(OC)c(C2CC(=O)N3CN(c4ccccc4F)CSC3=C2C#N)c1 (configuration not stated)	5.2	26.9	·
CC1=C(C(=O)Nc2ccc(Cl)cc2)C(c2ccncc2)C(C#N)=C(SCC(N)=O)N1 (configuration not stated)	-10.0	·	·
CCOC(=O)C1CCCN(C(=O)Cn2cnc3c2c(=O)n(C)c(=O)n3C)C1 (configuration not stated)	7.5	-7.7	·
O=C(CSc1ccc2nnc(-c3ccccc3)n2n1)N1CCCCC1	·	3.0	·
COC(=O)Cc1c(C)c2ccc(OC(=O)c3ccccc3)cc2oc1=O	63.9*	·	+
Cc1cc(-n2c(=O)c(C#N)cc3c(=O)n4cccc(C)c4nc32)no1	46.7*	0.6	+
CCOc1cccc2cc(-c3csc(NC(=O)CCC(=O)N4CCC(C)CC4)n3)c(=O)oc12	+	·	+
CCOC(=O)C1=C(CSc2nc(-c3ccccc3)ccc2C#N)OC(N)=C(C#N)C1c1cccnc1 (configuration not stated)	44.6*	·	+
CS(=O)(=O)N(CC(=O)N1CCCCC1)c1sc2c(c1C#N)CCCC2	1.6	-10.4	·
CCOC(=O)c1cc2cc3ccccc3cc2[nH]1	124.6*	·	+
CN(C(=O)C1CCCO1)c1nnc(-c2ccccn2)s1 (configuration not stated)	162.3*	7.5	+
COc1cc(NC(=O)c2cccs2)c(C(=O)OCC(=O)NCc2ccccc2)cc1OC	45.0*	·	+
O=C(O)CN(c1ccccn1)S(=O)(=O)c1ccccc1	-5.5	·	·
O=C(CSc1nnnn1C1CCCCC1)NCc1ccccc1	4.6	·	·
COC(=O)Cc1c(C)c2ccc(O)c(CN3CCCC(C)C3)c2oc1=O (configuration not stated)	95.8*	·	+
CCN(CC)c1nc(N)c2c(N)nc3c(c2c1C#N)CC(c1ccccc1)O3 (configuration not stated)	-94.8	-33.9	·
SMILES	RmlC RmlD mix	HIV RNase H inh	RmlCD artifact
C/C=C(\CS(=O)(=O)c1ccccc1)S(=O)(=O)c1ccccc1	-11.1	-5.1	·
CC(=O)C1=C(C)NC(SCC(=O)c2ccc(F)cc2)=C(C#N)C1c1ccco1 (configuration not stated)	6.6	-7.0	·
CCOc1cccc(-c2nnc3sc(-c4cc(OC)c(OC)c(OC)c4)nn23)c1	·	-3.3	·
Cc1ccc(NC(=O)c2cc(-c3ccc(C)o3)nc3ccccc23)cc1	-11.4	·	·
O=C(O)c1cc(S(=O)(=O)NCc2ccco2)c(Cl)cc1Cl	6.0	2.4	·
Cc1nc2ccccc2c(=O)n1NC(=O)COc1ccccc1	-5.2	-4.5	·
CCOc1ccc(Nc2oc(-c3cccc(Cl)c3)nc2C#N)cc1	35.6*	·	+
COc1ccccc1CNC(=O)c1nn(-c2ccc(C)cc2)c(=O)c2c1c1ccccc1n2C	-21.1	·	·
CC(C)(C)C1CCc2c(sc(NC(=O)c3ccco3)c2C(N)=O)C1 (configuration not stated)	64.2*	·	+
COc1ccc(C#Cc2c(-c3ccc(OC)cc3)oc3ccc(-c4ccc(OC)cc4)cc23)cc1	+	·	+
CCc1cc2c(CN3CCN(CCO)CC3)cc(=O)oc2cc1O	61.0*	-11.4	+
CN(C(=O)C1CCCO1)c1nnc(-c2ccncc2)s1 (configuration not stated)	160.9*	-0.9	+
CC(=O)C1=C(C)N=c2s/c(=C/c3ccc4c(c3)OCO4)c(=O)n2C1c1ccc(N(C)C)cc1 (configuration not stated)	·	45.1	·
CCc1nnc(NC(=O)CSc2nc3c(cc2C#N)CCC3)s1	56.0*	-1.2	+
CCCCn1c(SCC(N)=O)nc2ccc(N3CCOCC3)cc2c1=O	6.9	·	·
CCOc1ccccc1N(CC(=O)NC1CCCCC1)S(C)(=O)=O	6.8	-16.4	·
CC[C@@H]1CC=C[C@H]2[C@H]1C(=O)N(Cc1ccccc1)[C@H]2c1ccc2ccccc2c1	8.2	·	·
CCCCCCC(=O)N1CCC(c2nc3c(nnn3Cc3ccccc3Cl)c(=O)[nH]2)CC1	-9.5	5.0	·
CN(C(=O)c1ccncc1)c1nnc(-c2cccnc2)s1	·	-7.3	·
